High-throughput results from PubChem BioAssay.
Rows were chosen to be rich in hits. Some 2.3% of all compounds tested hit in one or more screens of this group.
CHRM1 agonist = human M1 muscarinic receptor agonism. P11229. CHO-K1 hM1, Fluo-8 calcium fluorescence, agonist mode; 0% DMSO, 100% acetylcholine EC100. activation, % at 3 µM. hit rate 0.33% among 360,000. AID 588814;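 active = activation above the run's mean compound activation plus 3 SD, cut at about 16% in these data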;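 note: peak over basal fluorescence ratio within a 140 s kinetic read after compound addition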
Target sequence (P11229 whole entry, looked up): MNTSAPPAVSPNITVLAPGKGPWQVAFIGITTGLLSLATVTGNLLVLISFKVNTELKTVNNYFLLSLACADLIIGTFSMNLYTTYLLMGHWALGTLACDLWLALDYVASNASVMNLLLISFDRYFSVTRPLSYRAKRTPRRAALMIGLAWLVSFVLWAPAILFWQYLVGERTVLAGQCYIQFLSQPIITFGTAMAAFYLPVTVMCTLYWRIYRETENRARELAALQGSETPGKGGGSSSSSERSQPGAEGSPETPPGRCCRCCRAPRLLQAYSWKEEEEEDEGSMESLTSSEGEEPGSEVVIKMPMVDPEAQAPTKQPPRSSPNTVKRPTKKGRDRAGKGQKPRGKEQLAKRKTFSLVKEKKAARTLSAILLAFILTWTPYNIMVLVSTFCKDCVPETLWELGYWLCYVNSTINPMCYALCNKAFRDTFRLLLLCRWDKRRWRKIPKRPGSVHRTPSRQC
CHO-K1 Ca ag = counter-screen for M1 agonists: effect in parental CHO-K1 cells; Fluo-8 calcium fluorescence; scaled to maximal ATP response, vehicle zero; activation, % at 3 µM; hit rate 0.48% among 360,000; AID 602248; in the data active = activation above about 15%;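 note: untransfected CHO-K1 host cells lacking M1 receptor as counterscreen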
M1 PAM parental = nonselective activator or artifact in parental CHO-K1 calcium assay; hit rate 0.02% among 360,000; activation, % at 3 µM; ATP EC20, Fluo-8 calcium fluorescence; 0% at ATP EC20, 100% at ATP max;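 active = activation above the run cutoff, the mean activation of all test compounds plus 3 SD, cut at about 40% in these data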;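 note: peak over basal fluorescence ratio in a 140 s read after ATP addition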
CHRM1 antagonist = blocks human M1 muscarinic receptor | inhibition, % at 3 µM | hit rate 1.3% among 360,000 | P11229 | AID 588852 | CHO-K1 hM1, Fluo-8 calcium fluorescence, ACh EC80 antagonist;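 active = percent inhibition above its own plate's cutoff, namely the mean of that plate's compound wells plus 3 SD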;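 note: peak over basal fluorescence ratio during 140 s after agonist addition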
CHRM1 PAM = human CHRM1 positive allosteric modulation | P11229 | CHO-K1 hM1, Fluo-8 calcium fluorescence, ACh EC20; 0% = ACh EC20, 100% = maximal ACh | activation, % at 3 µM | hit rate 0.088% among 360,000 | AID 588819; in the data active = activation above about 19%, passing the limit was not always enough
CHO-K1 Ca antag = counter-screen for M1 antagonists: effect in parental CHO-K1 cells | ATP-induced calcium, Fluo-8 fluorescence | inhibition, % at 3 µM | hit rate 0.6% among 360,000 | AID 602250;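 active = inhibition above a per-plate cutoff, the plate's mean sample inhibition plus 3 SD, cut at about 24% in these data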
A number is an active result; 0 = inactive.

SMILES | CHRM1 agonist | CHO-K1 Ca ag | M1 PAM parental | CHRM1 antagonist | CHRM1 PAM | CHO-K1 Ca antag
CCN1C(=C(C#N)C#N)C=Cc2cc(C)ccc21 | 0 | 0 | 0 | 0 | 0 | 0
O=C1C(=O)N(CCS(=O)(=O)c2ccccc2)c2ccc(Cl)cc21 | 17 | 0 | 0 | 0 | 0 | 0
c1cc(-c2n[nH]c(-c3ccncc3)n2)ccn1 | 0 | 19.6 | 0 | 0 | 0 | 0
CCCCNS(=O)(=O)NC(=O)C1=C(N2CCCC2)COC1=O | 0 | 0 | 0 | 0 | 0 | 27
COc1ccc(C(CNC(=O)Cc2ccccc2Cl)N2CCCCC2)cc1 (stereo not given) | 0 | 0 | 0 | 37.6 | 0 | 0
Cc1ccc2nc(SCC(=O)Nc3cccc([N+](=O)[O-])c3)[nH]c2c1 | 0 | 16.0 | 0 | 0 | 0 | 0
COCC(=O)N1CCC2CC1c1cc(Cl)ccc12 (stereo not given) | 0 | 0 | 0 | 0 | 0 | 0
COc1ccc(-n2nc([N+](=O)[O-])c(=NC3CCN(Cc4ccccc4)CC3)n2O)cc1 | 0 | 0 | 0 | 25 | 0 | 0
CCSc1ccc2c(c1)N(CCCN1CCN(C)CC1)c1ccccc1S2 | 0 | 0 | 0 | 0 | 0 | 0
COc1ccc(NC(C)=O)cc1NC(C)c1nc2sc(C)c(C)c2c(=O)[nH]1 (stereo not given) | 0 | 16.7 | 0 | 0 | 0 | 0
Cc1ccc(OCCOCCNC(C)C)c(Br)c1 | 0 | 0 | 0 | 0 | 0 | 0
O=C(c1cc2ccccc2cc1OCC(O)CN1CCCCC1)N1CCCCC1 (stereo not given) | 0 | 0 | 0 | 32.8 | 0 | 0
CCOC(=O)C1(C)CCN1C(=O)c1ccc(N(C)C)cc1 (stereo not given) | 0 | 0 | 0 | 0 | 0 | 0
Cc1cccc(C(=O)OC(C)C(=O)Nc2ccc(S(=O)(=O)N3CCCC3)cc2)c1O (stereo not given) | 0 | 0 | 0 | 29 | 0 | 0
O=C(CSc1nnc(Cn2nnc3ccccc32)o1)Nc1cccc(Cl)c1 | 0 | 0 | 0 | 0 | 0 | 0
C=C(C)COc1ccc2c(C)c(CCC(=O)NC3CC3)c(=O)oc2c1 | 0 | 0 | 0 | 0 | 0 | 0
COc1ccc(Nc2sc(C(=O)c3ccc(Cl)cc3)c(N)c2C(=O)Nc2ccccc2OC)cc1 | 38.6 | 19.6 | 0 | 44.0 | 0 | 31.5
CCN(CC)Cc1ccccc1Sc1ccccc1 | 0 | 0 | 0 | 98 | 0 | 0
O=C(N/N=C/c1ccc(OC2CSC2)cc1)c1ccccc1 | 32 | 0 | 0 | 0 | 0 | 0
CCCCN(C(=O)Cc1ccc2c(c1)OCCO2)c1c(N)n(CCC)c(=O)[nH]c1=O | 0 | 0 | 0 | 0 | 0 | 0
CCC(C)[C@H]1COCCS(=O)(=O)N1Cc1ccc(Cl)cc1Cl (stereo not given in full) | 0 | 0 | 0 | 0 | 0 | 0
COc1cc(Cl)c(C)cc1NC(=O)CN1C(=O)C2CC=CCC2C1=O (stereo not given) | 0 | 0 | 0 | 0 | 0 | 0
Cc1ccc(C(=O)N2CCN(S(=O)(=O)c3ccccc3)CC2)cc1 | 0 | 0 | 0 | 31 | 0 | 0
O=C(c1cccc2c1-c1ccccc1/C2=N/O)N1CCCCC1 | 0 | 0 | 0 | 0 | 0 | 25
COc1cccc(CNS(=O)(=O)c2c(C)nc3sccn3c2=O)c1 | 0 | 0 | 0 | 0 | 0 | 0
SMILES | CHRM1 agonist | CHO-K1 Ca ag | M1 PAM parental | CHRM1 antagonist | CHRM1 PAM | CHO-K1 Ca antag
CCCCN(C(=O)COC(=O)c1ccccc1)c1c(N)n(CCC)c(=O)[nH]c1=O | 0 | 0 | 0 | 0 | 0 | 0
COc1ccc(NC(=O)Nc2cccc(C(F)(F)F)c2)cn1 | 0 | 0 | 0 | 0 | 0 | 26.3
COc1cc2c(cc1OC)CN(C(=O)CN1CCN(S(=O)(=O)c3ccccc3)CC1)CC2 | 0 | 0 | 0 | 0 | 0 | 0
CCCOc1ccccc1C(=O)N(Cc1ccc(C)o1)C1CCS(=O)(=O)C1 (stereo not given) | 0 | 0 | 0 | 0 | 0 | 0
CN(C)c1ccc(NC(=O)C[n+]2ccccc2)cc1 | 0 | 0 | 0 | 0 | 0 | 0
CN(C)S(=O)(=O)c1cccc(NC(=O)c2ccc(S(=O)(=O)N3CCCCC3)cc2)c1 | 0 | 0 | 0 | 27 | 0 | 0
CCOC(=O)C1(CCCc2ccccc2)CCN(C(=O)CSC)CC1 | 0 | 0 | 0 | 0 | 0 | 0
Cc1ccc(C(C)C)c(OCCCCN2CCNCC2)c1 | 0 | 0 | 0 | 0 | 0 | 0
Fc1ccccc1-c1csc(=Nc2cccnc2)n1CC1CCCO1 (stereo not given) | 0 | 0 | 0 | 0 | 0 | 0
C/C(=N\NC(=O)c1ccc(CSc2cccc3cccnc23)cc1)C1CCCCC1 | 52 | 0 | 0 | 0 | 0 | 0
CC(NC(=O)c1ccccc1NC(=O)CN1CCN(c2ccccc2O)CC1)c1ccccc1 (stereo not given) | 0 | 0 | 0 | 0 | 0 | 0
Cc1ccc(N2C(=O)N(CC(=O)Nc3c(C)cc(C)cc3Cl)C(=O)C2C)cc1 (stereo not given) | 0 | 0 | 0 | 0 | 0 | 0
C[C@@H]1CN([C@@H](C)CO)C(=O)CCCn2nncc2CO[C@H]1CN(C)Cc1ccc(Oc2ccccc2)cc1 | 0 | 0 | 0 | 39.6 | 0 | 0
COc1ccc(F)cc1C(=O)C1CCCN(C(=O)c2ocnc2C)C1 (stereo not given) | 0 | 0 | 0 | 0 | 0 | 0
COc1ccc(-c2nnc(-c3ccc(N(C)C)cc3)o2)cc1 | 0 | 0 | 0 | 0 | 0 | 0
O=C(c1cc2ccccc2cc1O)N1CCCC1 | 0 | 19.4 | 0 | 0 | 0 | 0
CCOC(=O)C(Cc1ccc(NC(=O)/C(=C/c2ccccc2)NC(=O)c2ccccc2)cc1)N1C(=O)c2ccccc2C1=O (stereo not given) | 0 | 0 | 0 | 0 | 0 | 0
COCCCNC(=O)c1sc2ncn(CC(=O)Nc3ccc(C)c(Cl)c3)c(=O)c2c1C | 0 | 0 | 39.9 | 0 | 0 | 0
O=C(Nc1nnc([C@@H]2C[C@H](O)[C@@H](CO)O2)s1)c1cccc(Oc2ccccc2)c1 | 0 | 0 | 0 | 0 | 0 | 0
Cc1ccc(C)c(NC(=O)Cc2coc3cc4c(cc23)CCC4)c1 | 0 | 0 | 0 | 0 | 28 | 0
COc1ccc2c(COC(=O)c3cccc(S(=O)(=O)NCC(C)C)c3)cc(=O)oc2c1 | 0 | 17 | 0 | 38 | 0 | 0
CC(O)CN(CC(C)O)c1ccc2c(c1)Cc1cc([N+](=O)[O-])ccc1-2 (stereo not given) | 134 | 174 | 0 | 71 | 0 | 60
CCCCN(CC)CCCNC(=O)CN1C(=O)CSc2ccc(S(=O)(=O)N3CCOCC3)cc21 | 0 | 0 | 0 | 0 | 0 | 0
O=C1CCC/C(=N/Nc2ccc(Cl)cc2)C1 | 0 | 0 | 0 | 0 | 0 | 0
CCN(CC)CCn1c2c(c(SCC(=O)Nc3cccc(C(C)=O)c3)nc1=O)CCCC2 | 0 | 0 | 0 | 60.9 | 0 | 0
CCC1(CC)NC(=O)N(CC(=O)OC(C)C(=O)Nc2ccc(S(N)(=O)=O)cc2)C1=O (stereo not given) | 0 | 0 | 0 | 0 | 0 | 0
CCN(CC)C1CCN(C(=O)c2cc(COc3cccc4cccnc34)on2)C1 (stereo not given) | 0 | 0 | 0 | 73.2 | 0 | 0
CCOC(=O)C1CCN(C(=O)COC(=O)c2c(C)c(CC)nc3ccccc23)CC1 | 0 | 0 | 0 | 0 | 0 | 0
